In all, about 33,000 sequences were measured (“E-score (-0.5 to 0.5)”: median about -0.0014, highest 2% from about 0.25 on). The sample as a whole holds a higher share of the highest values than the screen did.
The sequences below were run against T1, Cad1 (UniProt P24813) (assay: PBM E-score (8-mer binding enrichment) (E-score (-0.5 to 0.5)); higher = stronger / more preferred TF binding). Conditions: protein concentration: 100 nM; construct: GST-full length.
T1 sequence: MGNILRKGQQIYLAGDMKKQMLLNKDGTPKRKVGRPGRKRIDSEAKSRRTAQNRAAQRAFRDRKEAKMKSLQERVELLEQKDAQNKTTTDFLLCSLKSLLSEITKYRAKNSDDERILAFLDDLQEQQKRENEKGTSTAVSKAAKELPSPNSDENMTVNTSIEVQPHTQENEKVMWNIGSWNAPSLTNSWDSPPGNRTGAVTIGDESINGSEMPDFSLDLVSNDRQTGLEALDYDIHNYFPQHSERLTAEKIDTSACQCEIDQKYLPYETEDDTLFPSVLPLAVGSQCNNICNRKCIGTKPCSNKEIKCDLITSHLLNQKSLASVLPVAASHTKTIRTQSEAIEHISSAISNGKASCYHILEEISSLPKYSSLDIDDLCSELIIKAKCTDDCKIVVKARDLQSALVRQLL
Method in brief: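 E-scores (a modified Wilcoxon-Mann-Whitney statistic) were assigned by the Universal PBM Analysis Suite to every ungapped eight-base word pooled with its reverse complement. The input came from universal all-10-mer Agilent arrays made double-stranded by primer extension and probed with GST-tagged yeast transcription factors at about 100-200 nM. Fluorescent anti-GST detected bound protein, and masliner normalised the scans.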

Point of comparison: TGGGAACA, “PBM E-score” value -0.0827. Against it:
- CGCTCAAA — higher, 0.0635
- GTACTCAC — higher, 0.158
- CATCGATA — higher, 0.149
- CTAGATAG — higher, 0.0131
- GAAATCGA — higher, 0.0829
- TGTATACA — higher, 0.272
- ATTACAGA — higher, 0.152
- CTTACATC — higher, -0.00465
- AGTATACA — higher, 0.207
- GGTATACA — higher, 0.0215
- ACTACATA — higher, 0.0142
- ATTACATA — higher, 0.296
- GCTACATA — higher, -0.00397
- CATACATA — higher, 0.161
- CTTACATA — higher, 0.278
- GTTACATA — higher, 0.253
- GTTACAAA — higher, 0.223
- TAAGTCCA — higher, 0.0496
- ATGAATCA — higher, 0.0957
- AACAGCGC — higher, 0.0746
- CAGATCGC — higher, -0.038
- CCTTGTAA — higher, 0.049
- ATGACTAA — higher, 0.377
- GTGACTAA — higher, 0.37
- GTGACTCA — lower, -0.0941
- ATGACTAG — lower, -0.129
- GTGACTGA — higher, 0.157
- ATGACTAC — lower, -0.181
- AGCTTGAG — lower, -0.123
- CGCATAGA — higher, 0.0454
- GATACACA — higher, 0.0908
- GATACACC — higher, 0.257
- AATACACA — higher, 0.144
- CATACACC — higher, 0.00325
- AATACACT — higher, 0.158
- AATACACC — higher, 0.255
- AGTACGCG — higher, 0.26
- AGTACGCA — lower, -0.129
- AGTACGCC — lower, -0.293
- AATAGGGT — higher, 0.0291
- CGCCCAGC — higher, 0.0197
- CGTTGAAG — lower, -0.178
- CTCCGGAC — higher, 0.00021
- CTCCGGAA — higher, 0.00101
- ACCGGAAA — higher, 0.135
- TCCGGAAA — higher, 0.252
- TTCCGGAA — higher, 0.316
- ATCCGGAA — higher, 0.22
- GTCCGGAC — higher, 0.319
- ATCCGGAC — higher, 0.131
- CCCGGAAA — higher, 0.134
- ATGCTCCG — lower, -0.114
- ATCCAGGG — lower, -0.173
- GACAAGCA — higher, -0.021
- ACCACTAT — higher, 0.0199
- CACAATTA — higher, 0.00794
- ACACTTTA — higher, 0.0868
- CATAATTA — higher, 0.279
- GATAATAA — higher, 0.0805
- AATAATTC — higher, 0.18
- GATAATTA — higher, 0.297
- GATAATGA — higher, 0.167
- AATAATTA — higher, 0.336
- CATAATTC — higher, 0.0611
- CATAATGA — higher, 0.0454
- AATAATTG — higher, 0.0365
- CTCATTCA — higher, 0.0583
- AGTGTGAC — higher, -0.0643
- AGACTCAG — higher, 0.0244
- CGCGATTC — higher, 0.268
- CGCGATTA — higher, 0.187
- AGCGATTC — higher, -0.021
- CCCTAACC — lower, -0.157
- CACTAGAC — lower, -0.0989
- AGCTTACC — higher, -0.0175
- TGCTTACA — higher, 0.235
- AGCTTACA — higher, 0.351
- GCGCCCAA — higher, 0.143
- AATTCGGG — higher, 0.0637
- AATTCGTC — higher, 0.274
- AATTCGGT — higher, 0.266
- AATTCGTA — higher, 0.0688
- AATTCGGC — higher, -0.0493
- CATTCGTC — higher, 0.0375
- CAATTTCA — higher, 0.0182
- CTCGGCAG — higher, 0.136
- CAAGCTTG — lower, -0.294
- ATTGGTCC — higher, 0.0438
- CAACCGAA — higher, 0.168
- CAACCGCG — higher, 0.297
- CAACCGAC — higher, 0.252
- AAACCGCC — higher, -0.0149
- GAACCGAC — higher, 0.105
- CAACCGCA — higher, 0.066
- CAACCGCC — lower, -0.23
- AAACCGCA — lower, -0.213
- AAACCGCG — higher, 0.271
- ACTAGAGA — lower, -0.224
- CGTGCGAA — higher, 0.036
- GGGCATTA — lower, -0.152
- GATCAAGC — higher, -0.0801
- GGCGGTAA — higher, 0.045
- ACTTCGCG — higher, 0.216
- GCAACAGC — higher, -0.076
- ATAAGGGG — higher, -0.0559
- CTATCGTA — higher, -0.0798
- CCGAAACA — higher, 0.0714
- TCGAAACA — higher, 0.251
- ACGAAACA — higher, 0.192
- AGCTATCA — higher, 0.118
- CGAAGAGA — higher, 0.106
- CTGTCACA — higher, 0.0656
- ATGTCAGC — higher, 0.315
- ATGTCACC — higher, 0.0545
- CTGTCAGC — higher, 0.118
- ATGTCACG — higher, 0.0134
- ATGTCAGA — higher, -0.0566
- GTGTCACA — higher, 0.252
- GTGTCAAA — higher, 0.163
- ATGTCACA — higher, 0.306
- AGCCAGAT — lower, -0.239
- AGGTCAAC — higher, 0.00774
- ACCTGATG — lower, -0.134
- CAGAATGG — higher, -0.00601
- CATCAAGA — higher, 0.0115
- CCTCAACA — higher, 0.0958
- ATTCACGC — higher, 0.0118
- CTTCACGA — lower, -0.199
- CTTCACGC — higher, 0.26
- CTAGACCA — higher, 0.00762
- CCAGGACA — higher, 0.0769
- CTTATCAC — higher, 0.0836
- CATATCAG — higher, -0.00093
- GTTATCAA — higher, 0.129
- ATTATCGG — higher, 0.0117
- ATTATCAC — higher, 0.151
- ATTATCAG — higher, -0.0126
- CATATCAA — higher, 0.259
- ATTATCGC — higher, 0.282
- CTTATCAA — higher, 0.256
- ATTATCAA — higher, 0.297
- AATATCAA — higher, 0.138
- ATTATCGA — higher, 0.107
- CCAATCGA — higher, 0.105
- TATTAGAA — higher, 0.24
- CAAACACG — higher, 0.126
- CAAAAGCG — higher, 0.0683
- ACACGCCC — higher, -0.0578
- AGCCATAT — higher, -0.0728
- GGTAGCCA — higher, -0.0237
- CGACTTAA — higher, 0.0481
- TATACCAA — higher, 0.0311
- GCGAAATA — higher, -0.0552
- CCGAAATA — higher, 0.253
- ACGAAATA — higher, 0.201
- GGGGTTCA — lower, -0.191
- ATCGCCCG — higher, -0.0312
- ATTGCTTA — higher, 0.176
- GTTGCTGA — higher, 0.111
- GTTGCTTA — higher, 0.261
- GCTCGGTA — lower, -0.203
- CATAGGGC — lower, -0.163
- CAATTCGC — higher, 0.322
- CAATTCGA — higher, -0.0688
- GAATTCGC — higher, -0.0565
- ATTCGCAC — higher, 0.00983
- GGTGCTGA — higher, -0.0741
- AACGCCTG — higher, 0.0294
- ACTAAGCA — higher, 0.181
- ACTAAGCG — higher, 0.3
- AGTAAGCG — higher, 0.338
- AGTAAGCC — higher, 0.156
- ACTAAGCT — higher, 0.223
- AGTAAGGG — higher, 0.0236
- ACCGTCTC — higher, 0.138
- CTTGCAAA — higher, 0.105
- ATTCCTTC — higher, 0.105
- CTTGTACA — higher, -0.0604
- ATTGTACA — higher, 0.106
- GTTGTACA — higher, 0.286
- CTGAGGGA — higher, -0.0379
- ATTAAAAC — higher, 0.108
- ACTAAAAC — higher, 0.116
- ATTAAAAT — higher, 0.253
- ACTAAAAA — higher, 0.107
- ATTAAAAA — higher, 0.221
- ACTAAAAT — higher, 0.255
- ATGACGTC — higher, 0.0734
- AGGAAGTC — lower, -0.225
- GAGTGGGC — lower, -0.294
- AGGCTACA — higher, 0.00724
- AGAAAGAA — higher, 0.0147
- GGAAAGAA — lower, -0.177
- TGAAAGAA — higher, 0.253
- TGAAAACA — higher, 0.131
- CAAAGTAA — higher, -0.00082
- AAAAGTAA — higher, 0.265
- AAAAGTAT — higher, 0.0548
- GATAGTGA — higher, 0.157
- CATTTTTC — higher, 0.124
- ATGAAAAA — higher, 0.27
- ATGAAAAG — higher, 0.0321
- ACGAAAAG — higher, 0.0611
- ATGAAAAT — higher, 0.0649
- ACGAAAAA — higher, -0.045
- ACGAAAAC — higher, 0.259
- ACTTCACT — higher, -0.00075
- CACAAGCG — lower, -0.145
- ATATCCCA — higher, 0.0408
- CGCTCCAA — higher, 0.0125
- GTGTTAAC — higher, 0.168
- CCGTTAAC — higher, 0.0965
- CTGTTAAC — higher, 0.258
- GCGTTAAC — higher, 0.257
- ATGTTAAC — higher, 0.0833
- ACGTTAAC — higher, 0.102
- CAGGTTTC — higher, 0.111
- ATGAACTA — higher, 0.0699
